Compound activity as filed in PubChem BioAssay.
The list is a sample of the results.
aSyn 5UTR act = Activators working through SNCA 5'UTR binding (MLPCN); alpha-synuclein 5'UTR reporter, activators screen; activity score, % (tested at 7.5 µM), hits read low; 300,000 tested, 7.1% active; AID 1814; in the data active means activity score below about -60%
Numbers without * were called inactive.

Results for CC(=O)Nc1sc(C)c(C)c1C(=O)Nc1ccc(C)cc1 ?
aSyn 5UTR act: -66.4*

What do the screens show for `CC(=O)Nc1nc(-c2ccc3ccccc3c2)cs1`?
aSyn 5UTR act: -143.1*

What do the screens show for `COC(=O)c1ccc(NC(=O)c2cc3sccc3n2C)cc1`?
aSyn 5UTR act: -78.9*

What do the screens show for `Cc1ccc(NC(=O)c2ccc(F)cc2F)cc1`?
aSyn 5UTR act: -195.0*

How did COc1ccccc1/C=C/C=C(\C#N)C(=O)NC(C)c1ccccc1 (configuration not stated) do in these assays?
aSyn 5UTR act: -74.0*

What do the screens show for `Cc1nc(COC(=O)c2c(C)nn(-c3ccccc3)c2C)cs1`?
aSyn 5UTR act: -104.2*

How did N/C(=N/OC(=O)c1ccccc1Cl)c1nonc1N do in these assays?
aSyn 5UTR act: -84.9*

What do the screens show for `Cc1ccc(NC(=O)C2COc3ccccc3O2)c(C)c1` (configuration not stated)?
aSyn 5UTR act: -110.0*

How did CCOC(=O)C1=C(N)n2c(s/c(=C\c3cccnc3)c2=O)=C(C(=O)OC)C1c1cccnc1 (configuration not stated) do in these assays?
aSyn 5UTR act: -65.9*

What do the screens show for `O=C(Nc1ccc(Cl)cc1Cl)c1ccc(Br)o1`?
aSyn 5UTR act: -123.6*

What do the screens show for `Cc1cc(C)n(CCC(=O)N/N=C/c2c(O)ccc3ccccc23)n1`?
aSyn 5UTR act: 73.3

Results for Cc1ccc(COc2ccccc2-c2cc(C(=O)N/N=C/c3cccnc3)[nH]n2)cc1 ?
aSyn 5UTR act: -76.7*

How did Cc1ccc(CC(=O)Nc2ncc([N+](=O)[O-])s2)cc1 do in these assays?
aSyn 5UTR act: -136.3*

What do the screens show for `COc1ccccc1NC(=O)COc1ccc2c(c1)OCO2`?
aSyn 5UTR act: -75.7*

Results for CSc1ccc(NC(=O)Nc2cccn(Cc3ccccc3F)c2=O)cc1 ?
aSyn 5UTR act: -76.1*
